Test results taken from PubChem BioAssay (NCI).
Compounds without any hit were thinned out: in the full panel of roughly 83,000, 20% have a hit.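 How to read the values: 0–100, growth inhibition (40 = 60% inhibited); 0, no net growth; -100 to 0, cell death (-40 = 40% of starting cells died; -100 = all dead).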 Unmarked numbers belong to inactive results. The source made the active and inactive calls. The calls were made as follows: active = growth percent below 10; inactive = the rest.

Tests used:
Assay in all cases: NCI-60 one-dose screen, 48 h (100 = growth as untreated, 0 = no growth, -100 = all killed)
Conditions in all cases: 10 µM unless noted
DU-145 prostate = tested on: DU-145 prostate
K-562 leukemia = tested on: K-562 leukemia
MALME-3M melanoma = tested on: MALME-3M melanoma
MDA-MB-231 breast = tested on: MDA-MB-231 breast
RXF 393 renal = tested on: RXF 393 renal
SF-268 CNS = tested on: SF-268 CNS
SF-295 CNS = tested on: SF-295 CNS
SF-539 CNS = tested on: SF-539 CNS
UACC-257 melanoma = tested on: UACC-257 melanoma
M14 melanoma = tested on: M14 melanoma
HCT-15 colon = tested on: HCT-15 colon
HT29 colon = tested on: HT29 colon
SNB-75 CNS = tested on: SNB-75 CNS
SNB-19 CNS = tested on: SNB-19 CNS
U251 CNS = tested on: U251 CNS
PC-3 prostate = tested on: PC-3 prostate
SK-MEL-5 melanoma = tested on: SK-MEL-5 melanoma
UACC-62 melanoma = tested on: UACC-62 melanoma
LOX IMVI melanoma = tested on: LOX IMVI melanoma
SK-MEL-28 melanoma = tested on: SK-MEL-28 melanoma

Row | Structure (SMILES) | growth (DU-145 prostate) [%] | growth (K-562 leukemia) | growth (MALME-3M melanoma) | growth (MDA-MB-231 breast) | growth (RXF 393 renal) | growth (SF-268 CNS) [%] | growth (SF-295 CNS) | growth (SF-539 CNS) | growth (UACC-257 melanoma) | growth (M14 melanoma) | growth (HCT-15 colon) | growth (HT29 colon) | growth (SNB-75 CNS) | growth (SNB-19 CNS) | growth (U251 CNS) | growth (PC-3 prostate) [%] | growth (SK-MEL-5 melanoma) | growth (UACC-62 melanoma) | growth (LOX IMVI melanoma) | growth (SK-MEL-28 melanoma) [%]
1 | c1ccc(-c2cn3ccnc3c(-c3ccc4c(c3)ncn4C3CCCCC3)n2)cc1 | 97.4 | 68.9% | 120% | 93.4% | 76.7% | 98.7 | 101% | 97.8% | 110% | 98.4% | 80.9% | 90.8% | 94.4% | 98.3% | 95.6% | 86.5 | 94.3% | 98% | 95.1% | 111
2 | CCCCn1c(=O)c(/C=C/C(=O)/C=C/c2ccc(OC)cc2)cc2cc(Cl)ccc21 | 53.5 | 25.2% | 119% | 83.8% | 84.5% | 42.6 | 19.9% | 91.8% | 92.1% | 95% | 27.5% | 9.75% (active) | 84.9% | 47.5% | -13.4% (active) | 39.5 | 78.9% | 76.2% | 9.25% (active) | 115
3 | O=C1Nc2ccc(Cl)cc2/C1=N/c1nc(-c2ccc(F)cc2)cs1 | 69.8 | 14.6% | 53.6% | 31.3% | 37% | 46 | 39.6% | 48.6% | 36.5% | 38.7% | 43.9% | 22.6% | 58.6% | 34.1% | 25.4% | 17.4 | 41.7% | 7.64% (active) | 19.5% | 42.6
4 | c1ccc(-c2n(Cc3ccc4ccccc4n3)cc[n+]2Cc2ccc3ccccc3n2)cc1 | 65.8 | 16.9% | 19.8% | 30.5% | 52.2% | 41.8 | 67.8% | 37.2% | -14.6% (active) | 34.6% | 102% | 22.8% | 42.6% | 8.24% (active) | 14.7% | 27 | -73.4% (active) | -10.3% (active) | 19.5% | 24.5
5 | CC(=O)c1cnc(-c2ccccc2)nc1CBr | 70.9 | 3.21% (active) | 55.8% | 66.4% | 60% | 84.8 | 97.8% | 91.6% | 95.3% | 69.8% | 63.5% | 43.5% | 73.4% | 81% | 79.5% | 73 | 91.6% | 84.3% | -39.9% (active) | 104
6 | Cc1c(Cl)cccc1NC(=O)c1sc2nc3c(cc2c1N)CCCCC3 | 15.6 | 8.36% (active) | 68.9% | 48.4% | 22.8% | 54.2 | 32% | 13.9% | 67% | 2.84% (active) | 30.1% | 9.15% (active) | 9.95% (active) | 34.2% | 24.2% | 37.9 | 45.8% | 39.6% | 41.8% | 72.6
7 | Cc1cccc2nc3c(n12)C(=O)C(=O)c1ccccc1-3 | 76.9 | 28.9% | 64.4% | 63.9% | 103% | 80.8 | 82.7% | 69.3% | 49.5% | 67.1% | 40.8% | 78% | 136% | 61.3% | 43% | 40.2 | 30.2% | -57.4% (active) | 6.44% (active) | 85.7
8 | O=C1CS/C(=N/c2nnc(-c3ccc(O)cc3)s2)N1 | 110 | 95.6% | 101% | 109% | 125% | 108 | 93.9% | 102% | 100% | 103% | 101% | 103% | 111% | 108% | 101% | 99.5 | 102% | 108% | 92.2% | 110
9 | COc1ccccc1-c1ccc2nc(NC(=O)Nc3cc(C(F)(F)F)cc(C(F)(F)F)c3)sc2c1 | 19.5 | 5.97% (active) | -13% (active) | -64.2% (active) | -6.71% (active) | 16.8 | -0.289% (active) | 5.2% (active) | -5.57% (active) | 16% | 9.74% (active) | 4.76% (active) | 8.11% (active) | 25.1% | 12.5% | 13.5 | -86.1% (active) | 10.8% | 5.02% (active) | 31.1
10 | S=C(Nc1ccccc1)c1ccccn1 | 120 | 99.7% | 114% | 102% | 128% | 105 | 114% | 91.1% | 31.3% | 90.6% | 96.8% | 86.4% | 97.3% | 97.5% | 95.2% | 92.2 | 102% | 90.3% | 85.9% | 104
11 | C/C(=N\NC(=O)c1ccncc1)c1ccc(N)cc1 | 107 | 83.6% | 98.5% | 98.4% | 106% | 99.2 | 99.4% | 98.5% | 93% | 102% | 103% | 97.2% | 88.8% | 94.6% | 97.7% | 85.8 | 98.8% | 93.6% | 98% | 106
12 | COc1ccc(-c2nc(C#N)c(NCC(c3ccco3)N3CCCC3)o2)cc1 (stereo not given) | 49.2 | 20.6% | 51.2% | 77.8% | 14.8% | 52.3 | 24.2% | 23.7% | 55.2% | 12.6% | 30.9% | 10.7% | 40.6% | 51.9% | 35.7% | 37 | 24.6% | 47.2% | 41.4% | 61.7
13 | O=CN1N=C(c2ccc(Cl)cc2)CC1c1cccc(Nc2ccnc3cc(C(F)(F)F)ccc23)c1 (stereo not given) | 70.1 | 24.9% | 77.5% | 80.7% | 71.4% | 58.9 | 51.4% | 78.7% | 52.1% | 74% | 71.2% | 58.5% | 74.9% | 70.6% | 64.1% | 48.9 | 1.24% (active) | 63.7% | 51.5% | 90.8
14 | O=C1Nc2ccc(Br)cc2/C1=N\N=C/c1cn(Cc2ccccc2)c2ccccc12 | 95.7 | 67.4% | 115% | 93.3% | 58.4% | 95 | 95.9% | 99.4% | 109% | 106% | 103% | 91% | 84.7% | 98% | 94.6% | 75.1 | 97.2% | 79.4% | 98.1% | 105
15 | CCOc1ccc(C2N(c3cc(OC)c(OC)c(OC)c3)C(=O)C2(F)F)cc1 (stereo not given) | 30.1 | 8.49% (active) | 63.1% | 46.1% | 54.2% | 52.4 | 56.3% | 10.8% | 58.7% | 27.5% | 22.6% | 12.3% | 55.9% | 54.1% | 36.2% | 37.3 | 6.76% (active) | 51.6% | 27.6% | 66.8
